The whole screen tested about 310,000 compounds, of which about 3,900 (1.3%) were called active.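 The calls were made as follows: active = compounds whose thallium flux B-score, printed positive for inhibition, exceeds three library SD while starting fluorescence stays within three; inactive = the rest.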 For the sample, actives were picked, then their nearest neighbours and some compounds at random.
The molecules below were run against Potassium voltage-gated channel subfamily KQT member 1 (Homo sapiens) (UniProt P51787) (assay: inhibitors of human KCNQ1 channel, primary screen, cell-based, thallium flux, high-throughput (AID 2642;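 also: channel opened by potassium depolarization with thallium stimulus after 20 min compound exposure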)). Conditions: CHO-K1 KCNQ1, FluxOR thallium flux fluorescence, at 10 µM; stronger effect = higher value.
Potassium voltage-gated channel subfamily KQT member 1 (Homo sapiens), sequence (P51787 whole entry, looked up): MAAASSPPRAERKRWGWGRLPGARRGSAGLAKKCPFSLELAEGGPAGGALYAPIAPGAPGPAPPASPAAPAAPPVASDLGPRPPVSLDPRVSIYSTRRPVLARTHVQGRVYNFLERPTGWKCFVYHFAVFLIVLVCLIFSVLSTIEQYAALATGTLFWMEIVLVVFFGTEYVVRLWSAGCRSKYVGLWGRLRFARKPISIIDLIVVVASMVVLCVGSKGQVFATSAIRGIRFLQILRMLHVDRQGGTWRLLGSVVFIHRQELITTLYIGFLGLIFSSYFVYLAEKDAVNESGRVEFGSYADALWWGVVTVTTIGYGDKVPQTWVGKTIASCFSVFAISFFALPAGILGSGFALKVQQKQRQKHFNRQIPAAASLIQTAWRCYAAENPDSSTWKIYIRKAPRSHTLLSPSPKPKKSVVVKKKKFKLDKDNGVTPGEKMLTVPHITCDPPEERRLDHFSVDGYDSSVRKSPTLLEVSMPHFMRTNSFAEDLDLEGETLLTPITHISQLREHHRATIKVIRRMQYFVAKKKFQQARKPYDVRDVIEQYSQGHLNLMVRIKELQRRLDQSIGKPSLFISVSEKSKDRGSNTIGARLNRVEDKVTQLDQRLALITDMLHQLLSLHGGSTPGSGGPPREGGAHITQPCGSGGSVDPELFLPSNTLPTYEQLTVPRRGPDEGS
For CCC(C)(C)NC(=O)/C=C/c1cc(OC)c(OC)c(S(=O)(=O)N2CCc3ccccc32)c1, the B-score was “inactive”.
Cc1cccc(-n2cc(CN3CCN(C(=O)c4ncn[nH]4)CC3)c(-c3cccc(F)c3)n2)c1 was tested, and the B-score was 10 (active).
With Oc1ccccc1N1CCN(c2ncnc3sc(-c4ccccc4)cc23)CC1 the B-score was “inactive”.
With Cc1c(NS(=O)(=O)c2ccc(NC3CCCC3)c([N+](=O)[O-])c2)c(=O)n(-c2ccccc2)n1C the B-score was “inactive”.
In the case of CCOC(=O)c1c(NC(=O)CCCN2CCOCC2)sc2c1CC(C)(C)OC2, the B-score is reported as “inactive”.
In the case of CCOc1ccc(CN2CCCN(C)CC2)cc1, the B-score is reported as “inactive”.
For CSc1ccc(S(=O)(=O)N2CCC(C(=O)NCc3ccncc3)CC2)cc1, the B-score was “inactive”.
COc1ccc(CCNC(=O)CN(c2ccccc2)S(C)(=O)=O)cc1 was tested, and the B-score was “inactive”.
Cc1nc(N2CCOCC2)c2c(C)c(C(=O)Nc3ccc(C(F)(F)F)cc3)sc2n1 was tested, and the B-score was “inactive”.
For C=CCC1(CC=C)CCCN1C(=O)c1cc(COc2ccc(-n3cncn3)cc2)on1, the B-score was 11 (active).
With O=C(CC1C(=O)NCCN1C(=O)c1ccc([N+](=O)[O-])cc1)Nc1cccc(Cl)c1 (configuration not stated) the B-score was “inactive”.
With COc1ccc(S(=O)(=O)NCCCc2ccccc2)cc1 the B-score was “inactive”.
For CCCC(NS(=O)(=O)c1ccc(OC)cc1)C(=O)O (configuration not stated), the B-score was “inactive”.
In the case of COc1ccc(-c2ccc(Nc3ccc(S(=O)(=O)N4CCCC4)cc3)nn2)cc1OC, the B-score is reported as “inactive”.
COc1cccc(-c2cnc(OC(C)(C)C)nc2OC(C)(C)C)c1 was tested, and the B-score was 8 (active).
For CCCCSc1[nH]c(=O)c(C(=O)OCC)cc1C#N, the B-score was “inactive”.
In the case of c1ccc(-c2nnc(N3CCOCC3)c3ccccc23)cc1, the B-score is reported as “inactive”.
O=C(Nn1c(-c2ccccc2)nc2ccccc2c1=O)c1ccc([N+](=O)[O-])cc1 was tested, and the B-score was “inactive”.
In the case of OCCN1CCN(c2nnc(-c3ccccc3)c3ccccc23)CC1, the B-score is reported as “inactive”.
In the case of CCOc1ccc(C(CCc2ccccc2)NC(=O)c2ccc(OC)c(OC)c2)cc1OCC (configuration not stated), the B-score is reported as “inactive”.
In the case of O=C(NC1CCC(O)CC1)c1ccccc1OCc1ccc(F)cc1 (configuration not stated), the B-score is reported as “inactive”.
For CCSc1nsc(NC(=O)Nc2ccccc2OC)n1, the B-score was “inactive”.
With COc1ccc(/C=C(\C#N)c2c[nH]c3ccccc23)cc1 the B-score was “inactive”.
O=C(CCc1ccccc1)Nc1ncc([N+](=O)[O-])s1 was tested, and the B-score was “inactive”.
In the case of Cc1c(Br)c([N+](=O)[O-])nn1C(C)C(=O)Nc1nccs1 (configuration not stated), the B-score is reported as “inactive”.
COc1ccc(S(=O)(=O)NCCc2c[nH]c3ccccc23)cc1OC was tested, and the B-score was “inactive”.
Cc1ccc2nc(C)c3c(c2c1)N(c1ccccc1)CC3 was tested, and the B-score was 7 (active).
With COC(=O)c1c(NC(=O)COC(=O)[C@@H](NS(=O)(=O)c2ccccc2)C(C)C)sc2c1CCC2 the B-score was “inactive”.
In the case of NS(=O)(=O)c1ccc(CCNC(=S)Nc2ccc(S(N)(=O)=O)cc2)cc1, the B-score is reported as “inactive”.
With COc1ccc(-c2cc(C(=O)Nc3ccccc3O)c3ccccc3n2)cc1 the B-score was “inactive”.
In the case of CC(=O)c1c(C)n(-c2ccc(C)cc2)c2ccc(O)cc12, the B-score is reported as “inactive”.
With CC(C)N(C(=O)c1ccc(-c2ccccc2F)cc1)C(C)C the B-score was “inactive”.
With C=CCn1c(-c2ccccc2OCC)n[nH]c1=S the B-score was 6 (active).
For O=C(NCCc1ccccc1)c1ccc2c(c1)N(Cc1ccccc1)CCS2, the B-score was 10 (active).
In the case of CCCOc1ccc(C(=O)C(CCC(CNCC)C(=O)c2ccc(OCCC)cc2)CNCC)cc1 (configuration not stated), the B-score is reported as 6 (active).
For COc1ccc(CNC(=O)c2c[nH]c3c(OC)cc(OC)cc3c2=O)cc1, the B-score was “inactive”.
With Cn1nc(-c2ccccc2)c(CO)c1Sc1ccccc1 the B-score was “inactive”.
Cc1cc(Br)ccc1NC(=O)c1sc2ncn(CC(=O)N3CCN(c4ccccn4)CC3)c(=O)c2c1C was tested, and the B-score was “inactive”.
With CCOCc1nnc(NC(=O)CCC2CCCCC2)s1 the B-score was “inactive”.
With CSc1ccccc1NC(=O)c1cnc2sc(C)cn2c1=O the B-score was “inactive”.
In the case of Cc1noc(C)c1CSCC(=O)Nc1ccc(Br)cc1Cl, the B-score is reported as “inactive”.
With O=C(NNC(=O)c1cc(-c2ccccc2Cl)nc2ccccc12)c1csc(N2CCOCC2)n1 the B-score was “inactive”.
For Cc1ccccc1C(=O)NCC(c1ccco1)N1CCc2ccccc21 (configuration not stated), the B-score was “inactive”.
For S=C(NCC1CCCO1)N1CCN(c2ccc(Cl)c(Cl)c2)CC1 (configuration not stated), the B-score was 7 (active).
With N#C/C(=C\c1ccc(N2CCOCC2)o1)C(=O)N1CCOCC1 the B-score was 7 (active).
In the case of CCOC(=O)N1CCN(C(=O)C2CCN(S(=O)(=O)c3cc(Cl)ccc3OCC)CC2)CC1, the B-score is reported as “inactive”.
For CC1=NN(C(C)C)C(=O)C1, the B-score was “inactive”.
With COCCn1c(SCC(=O)Nc2cc(OC)ccc2OC)nc2c(c1=O)SC(C)C2 (configuration not stated) the B-score was “inactive”.
With C=CCn1c(SCC(N)=O)nnc1-c1cc2c(s1)CCC(CC)C2 (configuration not stated) the B-score was “inactive”.
In the case of N=c1c2c(-c3ccccc3)c(-c3ccccc3)n(Cc3ccccc3)c2ncn1CCCO, the B-score is reported as 10 (active).
With O=C(OCC(=O)N(CCc1ccccc1)Cc1ccccc1)c1ccccc1[N+](=O)[O-] the B-score was 6 (active).
CCOC(=O)c1oc2ccccc2c1NC(=O)c1cccs1 was tested, and the B-score was “inactive”.
For CCN(CC)S(=O)(=O)c1ccc(OC(C)C)c(N)c1, the B-score was “inactive”.
In the case of O=C(Nc1cccnc1)c1cc2cc(Br)ccc2oc1=O, the B-score is reported as “inactive”.
For CCCn1c(C)cc(/C=C(\C#N)C(=O)OCC(=O)N(C)c2c(N)n(Cc3ccccc3)c(=O)[nH]c2=O)c1C, the B-score was “inactive”.
For CC(C)(C)Oc1ncc(Br)c(OC(C)(C)C)n1, the B-score was “inactive”.
For COC(=O)CN1C(=O)[C@H]2[C@@H](/C=C/c3ccccc3)N3C(=O)CN(Cc4ccccc4)C(=O)[C@@]3(Cc3ccccc3)[C@H]2C1=O, the B-score was “inactive”.
With CNC(=O)c1ccsc1NC(=O)c1ccc(S(=O)(=O)N2CCOCC2)cc1 the B-score was “inactive”.
For COc1cccc(OCCCN2CCCCCC2)c1, the B-score was “inactive”.
With O=C(c1c(F)cccc1Cl)N1CCN(c2ccccn2)CC1 the B-score was “inactive”.
With CCn1cc(CNC(=O)c2cc([N+](=O)[O-])c(C)c([N+](=O)[O-])c2)cn1 the B-score was “inactive”.
For COCc1c(C(=O)OCc2c(C)noc2C)oc2ccccc12, the B-score was “inactive”.
CC1(C(=O)O)CCC(C(=O)Nc2ccc(Cl)c(Cl)c2)C1(C)C (configuration not stated) was tested, and the B-score was “inactive”.
Cc1nc(N2CCN(c3ccccn3)CC2)c2c(C)c(C(=O)Nc3ccc(F)cc3)sc2n1 was tested, and the B-score was 10 (active).
In the case of COCCN(C(=S)Nc1cccc(Cl)c1C)C(C)c1ccco1 (configuration not stated), the B-score is reported as “inactive”.
With CCOc1ccc(CN2CCN(CCCc3ccccc3)C(CCO)C2)cc1 (configuration not stated) the B-score was “inactive”.
With CCOc1cc(C2C(C(=O)OC(C)C)=C(C)NC3=C2C(=O)CCC3)cc([N+](=O)[O-])c1O (configuration not stated) the B-score was “inactive”.
For CC(=O)Oc1c(C(=O)c2nnc(C)o2)c(=O)n(Cc2ccccc2)c2ccccc12, the B-score was “inactive”.
Cn1nccc1CNC(=O)c1ccnn1C was tested, and the B-score was “inactive”.
In the case of CCC(=O)OCc1c(C(F)(F)F)nn(C)c1Oc1cccc(C(F)(F)F)c1, the B-score is reported as “inactive”.
O=C(NC1CC1)C1=C[C@H](c2c[nH]c3ccccc23)C[C@H](OCc2ccc(CO)cc2)O1 was tested, and the B-score was “inactive”.
In the case of Clc1cccc(-c2nc(NCC3CCCO3)c3ccccc3n2)c1 (configuration not stated), the B-score is reported as 6 (active).
In the case of COc1ccc(N2CCN(C(=O)/C(C#N)=C/c3ccccc3)CC2)cc1, the B-score is reported as “inactive”.
With COc1ccc(CCNC(=O)c2ccccc2OCc2ccccc2)cc1 the B-score was “inactive”.
In the case of CCCN(CCC)c1nc2c(C)cccn2c(=O)c1/C=C1/SC(=S)N(Cc2ccco2)C1=O, the B-score is reported as 14 (active).
For COc1ccc(C)cc1NC(=O)C(Sc1ccccc1)c1ccccc1 (configuration not stated), the B-score was 6 (active).
O=C(Nc1ccc2ccccc2c1)Nc1ccc2snnc2c1 was tested, and the B-score was 8 (active).
Cc1cccc(N2CCN(C(=O)c3cnn4c(C(F)F)cc(-c5ccccc5)nc34)CC2)c1C was tested, and the B-score was 7 (active).
With COc1ccc(C(=O)C2CCCN(Cc3cccn3-c3ccccn3)C2)c(C)c1 (configuration not stated) the B-score was 9 (active).
For CCc1cc(C(N)=O)c(NC(=O)c2ccc(OC)cc2)s1, the B-score was “inactive”.
With CN(C(=O)c1ccccc1)c1nccnc1C#N the B-score was “inactive”.
For CC1Cc2ccccc2N1S(=O)(=O)c1ccc(Cl)nc1 (configuration not stated), the B-score was “inactive”.
For O=C1C2C3C=CC(C4CC34)C2C(=O)N1c1nccs1 (configuration not stated), the B-score was “inactive”.
For CC(=O)Nc1ccc(S(=O)(=O)N(C)c2ccc(OCC(=O)OCC(=O)N3CCCCC3)cc2)cc1, the B-score was “inactive”.
For CC1=C(C)CC(C(=O)NNC(=O)c2ccccc2O)C(C(=O)O)C1 (configuration not stated), the B-score was “inactive”.
For O=C(O)CC12CC3CC(C1)CC(n1ncc(NCc4ccc(F)cc4)c(Cl)c1=O)(C3)C2, the B-score was “inactive”.
CCC(=O)N1CCC(C(N)=O)(N2CCCCC2)CC1 was tested, and the B-score was “inactive”.
With CC1(C(=O)NCCc2c[nH]c3ccccc23)C=CC2(CCCCC2)N1C(=O)c1ccccc1 (configuration not stated) the B-score was “inactive”.
For Cc1ccc(CSc2nc(-c3ccccc3)c(C#N)c(=O)[nH]2)cc1, the B-score was “inactive”.
With Cc1cc(C)n(-c2nnc(C)n2NC(=O)c2cccc(Cl)c2)n1 the B-score was “inactive”.
CCCc1cc(=S)n2c([nH]c3ccccc32)c1C#N was tested, and the B-score was 8 (active).
CC(C)OC(=O)C(C#N)c1nc2ccccc2nc1N1CCN(Cc2ccccc2)CC1 (configuration not stated) was tested, and the B-score was 7 (active).
With CCCCCCCCCCCCN1C(=O)CSC1c1cccnc1 (configuration not stated) the B-score was 9 (active).
In the case of CCNC(=S)N(CCN(CC)CC)Cc1cc2cc3c(cc2[nH]c1=O)OCO3, the B-score is reported as “inactive”.
With COc1cccc(C2CC(c3ccccc3)=NN2S(=O)(=O)c2ccccc2)c1OC (configuration not stated) the B-score was “inactive”.
With CCOC(=O)c1cnc(SC)nc1Sc1ccc(Cl)cc1Cl the B-score was 6 (active).
For Cc1ccc(C(=O)NCC(=O)NCc2cc(=O)n(C)c(=O)n2C)cc1, the B-score was “inactive”.
With COc1ccc(-c2nc(N)ncc2-c2ccc(Cl)cc2)c(O)c1 the B-score was “inactive”.
In the case of COc1cc(C(=O)Nc2oc(-c3ccccc3)c(-c3ccccc3)c2C#N)cc(OC)c1OC, the B-score is reported as “inactive”.
COc1cccc2c(C)c(C(=O)O)[nH]c12 was tested, and the B-score was “inactive”.
With CC(=O)NCCC(=O)Nc1nc(-c2ccc3c(c2)OCCO3)cs1 the B-score was “inactive”.
With COC(=O)c1ccc(NC(=O)c2ccccc2NS(=O)(=O)c2ccccc2)cc1 the B-score was “inactive”.
